# Test results published in PubChem BioAssay AID651785 (The Scripps Research Institute Molecular Screening Center, 2012).
# Out of some 2,400 compounds screened, about 950 (40%) were called active. Only a sample is shown. Unmarked numbers belong to inactive results. Cut-off read from the data, not from the text of the source: active = inhibition above about 49%; inactive = the rest.
# Biological target: Trace amine-associated receptor 1 (Homo sapiens) (UniProt Q96RJ0)
# Assay: TAAR1 receptor blockers, repeat testing – cell-based, fluorescence, confirmation (AID 651785);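 note: CHO-Ga16 host cells challenged with agonist PEA near its EC80; 0% = agonist at EC80 plus vehicle and 100% = vehicle with no agonist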
# Settings: TAAR1-expressing cells, fluorescence antagonist read-out; at 3 µM; hits give high values
# Chain of Trace amine-associated receptor 1 (Homo sapiens) (Q96RJ0 whole entry, looked up): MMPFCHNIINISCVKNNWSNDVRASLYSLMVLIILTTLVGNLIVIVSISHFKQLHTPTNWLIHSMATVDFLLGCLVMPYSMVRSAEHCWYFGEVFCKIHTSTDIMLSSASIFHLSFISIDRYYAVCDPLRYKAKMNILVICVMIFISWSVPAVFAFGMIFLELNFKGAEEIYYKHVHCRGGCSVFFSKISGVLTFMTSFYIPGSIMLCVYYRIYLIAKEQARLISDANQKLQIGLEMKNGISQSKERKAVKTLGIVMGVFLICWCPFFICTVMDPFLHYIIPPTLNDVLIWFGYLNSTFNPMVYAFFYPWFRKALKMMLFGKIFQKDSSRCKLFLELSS
row,SMILES,inhibition
1,N#Cc1cccc(NC(=O)COC(=O)c2ccccc2C(=O)c2ccc(Cl)c([N+](=O)[O-])c2)c1,52.5% (active)
2,C[C@@H]1CN([C@@H](C)CO)S(=O)(=O)c2ccc(C#Cc3cccc(F)c3)cc2O[C@H]1CN(C)S(=O)(=O)c1cn(C)cn1,53% (active)
3,Cc1ccc(-n2c(C)cc(/C=N\NC(=O)CC(=O)NC(C)C)c2C)cc1,97.9% (active)
4,COc1ccc(Cl)cc1NC(=O)CCS(=O)(=O)c1cc2c(cc1C)NC(=O)CO2,36%
5,CC/C(=N/Nc1ccccc1)c1cnnc(SC)n1,1.16%
6,Cn1c2ccccc2c(=O)c2c(=O)n(Cc3ccco3)c(COc3ccccc3)nc21,51% (active)
7,COc1ccc(N(CC(=O)N/N=C/c2cccs2)S(=O)(=O)c2ccc(OC)c(OC)c2)cc1,42.2%
8,CSCCC(NC(=O)COc1ccccc1)C(=O)OCC(=O)c1cc2ccccc2o1 (stereo not drawn),33.3%
9,COc1ccc(CCNC(=O)c2ccc(CS(=O)(=O)c3ccc(Br)cc3)o2)cc1OC,52.1% (active)
10,COc1cc(/C=C2/C(=O)ON=C2C)ccc1OCc1ccccc1F,61.3% (active)
11,COc1ccc(/C=C/C(=O)Nc2ccc(C34CC5CC(CC(O)(C5)C3)C4)cc2)cc1OC,57.9% (active)
12,COc1ccc(C(=O)Nc2cccc(NC(=O)c3ccc(OC)cc3OC)n2)c(OC)c1,45.9%
13,Cc1cccc(NC(=O)c2nc[nH]c2C(=O)NCC(=O)OCc2ccccc2)c1,46%
14,COC(=O)[C@@]1(Sc2ccc(C)cc2)CC(=O)N(c2cccc(SC)c2)[C@@H]1c1ccccc1,47.3%
15,Cc1ccc2c(c1)N(CC(=O)NCCc1ccc(Cl)cc1)C(=O)c1cccnc1O2,50.5% (active)
16,CC(=O)N1CCN(C(=O)c2cc(-c3ccc(Cl)s3)nc3ccccc23)CC1,38.7%
17,COc1ccc(-c2cc(C(=O)N(C)CC(=O)Nc3ccccc3Cl)c3ccccc3n2)cc1OC,52.2% (active)
18,Cc1ccccc1OCC(=O)Nc1ccc(N2CCN(C(=O)C(C)C)CC2)c(Cl)c1,55.3% (active)
19,COc1ccc(-c2nn(-c3ccccc3)cc2C(=O)Nc2nccs2)cc1OC,46.5%
20,Cc1onc(-c2c(F)cccc2Cl)c1C(=O)Nc1cccc(S(=O)(=O)N2CCCCC2)c1,46%
21,Cc1ccc(C)c(N2CCN(C(=O)CCCCCn3c(=S)[nH]c4ccc(N5CCOCC5)cc4c3=O)CC2)c1,54.2% (active)
22,COC(=O)Cc1nnn2c1[C@H](C)[C@H](c1ccccc1[N+](=O)[O-])OCC2,30.1%
23,CN(c1ccccc1)S(=O)(=O)c1cc(C(=O)Nc2nc3ccccc3[nH]2)ccc1Cl,50.8% (active)
24,O=C(Nc1ccccc1-c1nnn(CC(=O)N2CCN(c3ccccc3)CC2)n1)c1cccs1,52.1% (active)
25,COC(=O)Cc1nnn2c1[C@H](C)[C@H](c1ccccc1Br)OCC2,65.9% (active)
26,CCN1CCc2c(C#N)c(NCc3ccccc3)nc(NCCO)c2C1,0.04%
27,O=C(COC(=O)c1ccccc1SCC(=O)N1CCCC1)Nc1ccccc1OC(F)F,52.2% (active)

row,SMILES,inhibition
1,Oc1ccccc1N1CCN(c2ncnc3sc(-c4ccccc4)cc23)CC1,47.6%
2,O=S1(=O)c2c(cccc2N2CCCCC2)O[C@H](COCc2ccccc2)CN1C1CC1,32.1%
3,COC(=O)c1sccc1NC(=O)c1cc(OC)c(OC)c(OC)c1,37.3%
4,C=CCC[C@H](Cc1ccc(F)cc1)C(=O)OC[C@H](C)NC(=O)[C@H](CC=C)CC(=O)N(CCO)Cc1ccccc1,54% (active)
5,O=C(Oc1ccc(-c2nnco2)cc1)c1ccc(F)c(S(=O)(=O)N2CCOCC2)c1,61.4% (active)
6,CCC(=O)Oc1cccc(C(=O)Nc2ccc(-c3nnc(-c4ccco4)o3)cc2)c1,46.1%
7,O=C(NCC1CCCO1)c1cc2c([nH]c3ccccc32)c(-c2ccc(F)cc2)n1 (stereo not drawn),46%
8,CSc1ncnc2c1ncn2CC(=O)C1CCC2C3CCC4=CC(=O)CCC4(C)C3CCC12C (stereo not drawn),61.9% (active)
9,NNC(=O)CNC(c1ccccc1)c1cc(Cl)ccc1NC(=O)c1ccccc1 (stereo not drawn),34.3%
10,Cc1ccc(SCc2c(C(=O)N/N=C/c3cccnc3)nnn2-c2nonc2N)cc1,59.3% (active)
11,C=CCC[C@@H](Cc1ccc(F)cc1)C(=O)O[C@H](CNC(=O)[C@H](CC=C)CC(=O)N(CCO)Cc1ccccc1)c1ccccc1,57.8% (active)
12,COc1ccc(C2=NOC(Cn3nc(C(=O)NCc4ccc5c(c4)OCO5)cc3-c3ccccc3)C2)cc1 (stereo not drawn),48.2%
13,C=CCn1c(SCc2cccc(F)c2)nc2cc(C(=O)N3CCC(C(N)=O)CC3)ccc2c1=O,43.9%
14,C[C@H](NC(=O)c1nc[nH]c1C(=O)NCC(=O)OC(C)(C)C)C(=O)OCc1ccccc1,46.1%
15,O=C(Nc1ccc(-c2nnc(-c3ccccc3)o2)cc1)c1ccc(Br)o1,21.3%
16,CNC(=O)c1ccsc1NC(=O)c1ccc(S(=O)(=O)N2CCc3ccccc32)cc1,43.2%
17,Oc1ccc(/C=N/Nc2nc(-c3ccccc3F)nc3ccccc23)c(O)c1,55.8% (active)
18,CC(C)(C)OC(=O)NCCCCCNC(=O)c1nc[nH]c1C(=O)NCc1ccccc1,37.2%
19,CC(C)Oc1cc(F)ccc1-c1cc(C(=O)Nc2ccc(F)cc2)[nH]n1,46.1%
20,O=C(NCc1ccc2c(c1)OCO2)c1c(-c2ccsc2)sc2ccccc12,26.4%
21,COc1ccc(-c2cc(C(=O)N(C)Cc3ccccc3)c3ccccc3n2)cc1,44.3%
22,CCNS(=O)(=O)c1ccc(CCC(=O)N2CCN(c3cc(Cl)ccc3C)CC2)cc1,50.4% (active)
23,O=S(=O)(c1cccs1)N1CCCc2nc(-c3ccc(Br)cc3)ccc21,36.2%
24,Cc1nc(N2CCN(c3ccccn3)CC2)c2c(C)c(C(=O)Nc3ccc(F)cc3)sc2n1,53% (active)
25,CC(=O)OCCN(CCCn1c(-c2ccncc2)nc2ccccc21)c1nc(-c2ccc(C)cc2)cs1,36.5%
26,O=C(NCCN1CCOCC1)c1ccccc1N1C(=O)[C@@H]2Cc3c([nH]c4ccccc34)C(c3cccc(Cl)c3)N2C1=O (stereo partly drawn),39.5%
